dFosB act-1: activators of mouse delta FosB homodimer. P13346. purified delta FosB, TAMRA-CDK5 oligo fluorescence polarization; percent of positive-control signal above neutral wells. activation, % at 25 µM. actives 0.99% (n = 340,000). AID 493131;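 active = mean activation above about 17%, with every replicate also reaching it, limit read from the data, passing the limit was not always enough; inconclusive = only one of the two conditions met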
Bfl-1 A1 inh: inhibitors of the anti-apoptotic protein A1, read as caspase activation. caspase activation, % (test concentration not listed). MEF A1-2A-BIM cells, Caspase-Glo 3/7 luminescence, 3 h; percent of clofoctol response, vehicle zero. actives 0.066% (n = 330,000);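 active = over half of replicate activation scores above 10%, or exactly half above 10 with the replicate mean above 10; inconclusive = replicate mean below 10 yet half the replicates above 10; inactive = over half of replicates below 10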
GSIS activator: primary screen for activators of insulin secretion dependent on glucose, INS-1E cells, GLuc reporter luminescence; INS-1E GLuc reporter insulin secretion, 2-3 h; activation, % at 16.6 µM; actives 0.61% (n = 370,000);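 active = lowest replicate activation of at least 40%, so every replicate reaches that level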;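 also: 0% = median of neutral control wells and 100% = median of IBMX positive control wells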
Neddylation inh: blocks human cullin neddylation | P61081+Q13564 | TR-FRET cullin neddylation, biochemical | inhibition, % at 25 µM | actives 0.58% (n = 360,000); in the data active = inhibition above about 36%
Target sequence (P61081 whole entry, looked up): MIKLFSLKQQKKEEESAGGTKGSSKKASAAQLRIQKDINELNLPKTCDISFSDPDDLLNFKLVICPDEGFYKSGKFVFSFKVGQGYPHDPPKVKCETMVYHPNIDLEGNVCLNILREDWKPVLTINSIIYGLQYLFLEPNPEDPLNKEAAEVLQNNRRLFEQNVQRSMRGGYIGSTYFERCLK
Target sequence (Q13564 whole entry, looked up): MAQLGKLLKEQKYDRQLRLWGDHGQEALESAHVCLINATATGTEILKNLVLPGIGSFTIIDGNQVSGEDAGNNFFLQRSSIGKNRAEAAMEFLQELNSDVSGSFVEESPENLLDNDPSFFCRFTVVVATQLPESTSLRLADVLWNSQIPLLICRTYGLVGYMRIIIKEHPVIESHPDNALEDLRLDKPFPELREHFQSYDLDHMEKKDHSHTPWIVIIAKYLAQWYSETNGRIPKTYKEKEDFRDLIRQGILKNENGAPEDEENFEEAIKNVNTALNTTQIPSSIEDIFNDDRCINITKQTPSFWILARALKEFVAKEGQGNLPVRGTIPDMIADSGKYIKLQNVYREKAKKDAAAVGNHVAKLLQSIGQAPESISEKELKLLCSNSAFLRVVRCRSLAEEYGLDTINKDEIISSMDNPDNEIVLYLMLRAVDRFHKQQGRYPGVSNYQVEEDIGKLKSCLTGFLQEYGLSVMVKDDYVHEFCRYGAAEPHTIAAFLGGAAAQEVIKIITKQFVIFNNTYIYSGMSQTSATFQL
Vif imaging: HIV Vif inhibition | HEK293T cells, Vif self-association by quenched fluorescence, imaging, 24 h | inhibition, % at 7.49 µM | actives 0.35% (n = 340,000) | AID 602346; in the data active = inhibition above about 50%, passing the limit was not always enough; inconclusive = no clear call, values can overlap the other calls; inactive = below about 31%
dFosB act-2: enhances mouse delta FosB homodimer binding to DNA; shares compounds with dFosB act-1; purified delta FosB, TAMRA-CDK5 oligo fluorescence polarization; normalised: neutral wells 0, positive control 100; activation, % at 24.9 µM; 2,400 tested, under 10 active; AID 588690;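 active = highest replicate activation at or above 34% and every replicate reaching that threshold; inconclusive = meets only one of the two criteria; inactive = meets neither criterion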;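 also: higher polarization means more probe DNA bound by delta FosB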
* hit, by the source's call; ? = inconclusive; / = no result shown. Only some compounds are listed: those with a hit (about 1.9% of all), similar ones and a draw of the others.

SMILES	dFosB act-1	Bfl-1 A1 inh	GSIS activator	Neddylation inh	Vif imaging	dFosB act-2
NNc1nc(Nc2ccccc2)nc(N2CCCCC2)n1	6	1	/	3	3	/
O=C(CN1C(=O)/C(=C/c2ccc(C(F)(F)F)cc2)Sc2ccccc21)NCCCN1CCOCC1	25*	0	-19	-14	-15	0
CCCCCc1c(-c2ccccc2)ncn1CCc1ccccc1OC	/	/	-5	2	/	/
O=c1[nH]c(SCc2nc3c(cnn3-c3ccccc3)c(=O)[nH]2)nc2ccccc12	44*	/	/	-51	-10	4
COc1ccc(/C=C/C(=O)OCC(=O)Nc2cc(C(F)(F)F)ccc2Cl)cc1	31*	0	0	29	/	1
O=C(/C=C/c1ccc(Cl)cc1)NC(=S)Nc1ccc(NC(=O)c2ccco2)cc1	85*	0	50*	0	7	0
CCC(=O)Nc1ccc2c(c1)C(=O)N(C)C[C@@H](OC)[C@@H](C)CN(C(=O)NC(C)C)[C@@H](C)CO2	/	/	7	/	/	/
CCC(=O)N(C)C[C@H]1Oc2cc(C#CC(C)(C)O)ccc2S(=O)(=O)N([C@H](C)CO)C[C@@H]1C	/	/	5	/	/	/
COc1ccc(CCNCC(O)Cn2c3ccccc3c3ccccc32)cc1OC (stereo not drawn)	21*	-1	-11	10	-3	1
CC1CCN(S(=O)(=O)c2ccc(C(=O)Nc3sccc3C(N)=O)cc2)CC1	53*	-1	-10	/	8	3
COc1ccc(-c2ccc3c(c2)O[C@@H](CN(C)Cc2cccnc2)[C@H](C)CN([C@@H](C)CO)S3(=O)=O)cc1	/	/	-24	/	/	/
CN(C)CC(=O)Nc1ccc2c(c1)[C@@H]1C[C@H](CC(=O)NCc3ccccc3F)O[C@@H](CO)[C@@H]1O2	/	/	2	/	/	/
Cc1ccc(NC(=O)Cn2cnc3c(nnn3Cc3ccc(F)cc3)c2=O)cc1	23*	0	3	10	/	1
c1ccc(Nc2c3c(nc4ccccc24)CCC3)cc1	-8	1	7	13	-1	/
Cc1ccc(-c2nc3ccc(C)cn3c2Cc2cccc(F)c2)cc1	/	/	7	33	/	/
C/C(=N\NC(=O)c1ccncc1)c1cccc(NC(=O)c2ccc(C(C)(C)C)cc2)c1	-12	1	-21	-1	0	/
COc1cccc(Nc2nc(N)nc(-c3oc4ccccc4c3C)n2)c1	60*	0	-15	21	1	0
CN(C)S(=O)(=O)c1ccc(S(=O)(=O)NCc2ccc3c(c2)OCO3)cc1	36*	0	-15	8	0	-6
Cc1ccc(CNC(=O)CSc2nnc3c(n2)[nH]c2ccccc23)cc1	28*	0	16	-10	12	7
O=C(Nc1ccccc1C(=O)NC(Cc1ccccc1)C(=O)NC1CCCCC1)c1ccccc1 (stereo not drawn)	21*	0	-16	38	-3	5
COCCSc1nnc(NC(=O)c2ccc(OC)c([N+](=O)[O-])c2)s1	26*	0	12	-16	-2	-6
C[C@@H]1CN([C@H](C)CO)S(=O)(=O)c2ccc(C3=CCCC3)cc2O[C@H]1CN(C)Cc1ccncc1	/	/	13	/	/	/
CC(=O)c1cccc(NC(=S)NC(=O)c2ccccc2)c1	-17	1	14	-10	-3	/
Cn1ncc2c(Nc3ccc(Br)cc3)nc(Nc3ccc(Br)cc3)nc21	53*	0	525	26	-4	4
CCCN(CCC)CCCNC(=S)Nc1ccc2nc(N3CCCC3)cc(C)c2c1	36*	1	7	15	-17	?
SMILES	dFosB act-1	Bfl-1 A1 inh	GSIS activator	Neddylation inh	Vif imaging	dFosB act-2
Cc1noc(C)c1S(=O)(=O)Nc1ccc2c(c1)C(=O)N([C@@H](C)CO)C[C@@H](C)[C@H](CN(C)C(=O)C1CCCCC1)OCCCC[C@H](C)O2	/	/	-13	/	/	/
CCCN1[C@@H]2c3ccc(-c4cccnc4)c(=O)n3C[C@@H]2[C@@H](CO)[C@@H]1C(=O)NCCCN1CCOCC1	/	/	7	/	/	/
C[C@H]1CN([C@@H](C)CO)C(=O)Cc2cc(NC(=O)Cc3ccccc3)ccc2O[C@H]1CN(C)Cc1ccc(C(=O)O)cc1	/	/	1	/	/	/
Cc1cccc(OCCC(=O)NNC(=O)Cn2nc(C)cc2C)c1	2	-1	-14	-13	-2	/
Cc1cccc(-c2cc(N3CCCN(C)CC3)n3nccc3n2)c1	/	/	-7	/	-1	/
C=C(C)Cn1c(SCC#N)nc2ccccc2c1=O	-1	1	/	14	/	/
Cc1ccccc1CSc1nnnn1-c1ccc(C(N)=O)cc1	0	1	15	4	/	/
C[C@@H]1CCCCO[C@H](CN(C)C(=O)C2CCCCC2)[C@H](C)CN([C@H](C)CO)C(=O)c2cc(NS(=O)(=O)c3cn(C)cn3)ccc2O1	/	/	-2	/	/	/
O=C(Nc1nc2ccccc2[nH]1)c1ccccc1O	4	-8	16	/	1	/
C[C@@H]1CN([C@@H](C)CO)C(=O)c2cc(C#CC3(O)CCCC3)cnc2O[C@@H]1CN(C)C(=O)Cc1ccncc1	/	/	9	/	/	/
Cc1ccc(S(=O)(=O)Nc2ccc3c(c2)C(=O)N([C@H](C)CO)C[C@H](C)[C@H](CN(C)C(=O)c2ccccc2)OCCCC[C@@H](C)O3)cc1	/	/	16	/	/	/
CSc1ccccc1NC(=O)Cn1nnc(-c2ccc(S(C)(=O)=O)cc2)n1	30*	0	-1	0	1	6
CC(=O)N(C(C)=O)N1C(=O)C2C3c4ccccc4C(c4ccccc43)C2C1=O (stereo not drawn)	-7	0	-6	-1	0	/
C/C(=N\Nc1nc2ccccc2[nH]1)c1ccc2c(c1)OCO2	27*	-1	-3	0	-11	3
Cn1c(=O)c2ncn(CC(=O)Nc3nc(-c4ccc(Cl)cc4)cs3)c2n(C)c1=O	24*	0	1	-4	-17	1
COc1ccccc1NS(=O)(=O)c1cccc(C(=O)N/N=C/c2ccc(NC(C)=O)cc2)c1	29*	0	6	/	9	-1
O=[N+]([O-])c1ccc(N2CCOCC2)cc1N1CCCCC1	-3	0	43	-41	17	/
Cn1c(=O)c(C(=O)Nc2ncccc2O)c(O)c2ccccc21	?	1	/	2	6	/
O=C(NCCC1=CCCCC1)c1cc(S(=O)(=O)N2CCOCC2)c(Cl)cc1Cl	19*	1	21	5	/	-3
CN1CCc2cc3c(c4c2[C@H]1[C@H](O)c1ccccc1-4)OCO3	32*	0	/	4	-4	-1
CC(=O)Nc1ccc(NC(=S)NC(=O)/C=C/c2ccc(Cl)cc2)cc1	-8	-1	0	-3	-1	/
COC(=O)C1=CN(Cc2cccs2)C=C(C(=O)OC)C1c1ccc(OC)cc1OC	-8	0	8	/	0	/
CSc1ccc(/C=C/C(=O)OCC(=O)NC2CCCC2)cc1	/	/	/	/	-1	/

Screens: PubChem, several laboratories
